Test results reported in PubChem BioAssay (EPA / NIEHS).
Values joined by “and” are separate entries in the source; they are usually repeats but may differ in a detail not shown here. Equal values may be shown once. Some compounds were tested as several samples or in several runs, with calls that do not always agree. Active and inactive are the calls of the source. The calls were made as follows: active = hit-call score of the fitted dose curve at least 0.9, where 1 is the maximum; inactive = score below 0.9.

Read-out: urokinase plasminogen activator (uPA), PLAU (gene 5328)
Test: BSK_KF3CT_uPA: BioMAP Diversity Plus: KF3CT Assay for urokinase plasminogen activator (uPA) Biomarker Activity (AID 2283075)
Conditions: primary human keratinocytes with fibroblasts; actives raise or lower the signal
Protocol: BSK_KF3CT is a cell-based, multiplexed-readout assay that uses keratinocytes and foreskin fibroblasts, a human skin primary cell co-culture, with measurements taken at 24 hours after chemical dosing in a 96-well plate.BSK_KF3CTA is an assay component measured in the BSK_KF3CT assay. It measures uPA antibody related to regulation of gene expression using ELISA technology.Data from the assay component BSK_KF3CTA was analyzed into 1 assay endpoint. This assay endpoint, BSK_KF3CTA, was analyzed with bidirectional fitting relative to DMSO as the negative control and baseline of activity. Using a type of binding reporter, gain or loss-of-signal activity can be used to understand changes in the signaling as they relate to the gene PLAU. Furthermore, this assay endpoint can be referred to as a primary readout, because this assay has produced multiple assay endpoints where this one serves a signaling function. To generalize the intended target to other relatable targets, this assay endpoint is annotated to the protease intended target family, where the subfamily is serine protease.
The levels of cell surface (or secreted, indicated by the prefix "s") biomarker endpoints were measured by ELISA. Overt cytotoxicity to cells in confluent adherent cultures (all systems other than the BT system) was assessed by measuring total protein levels using sulforhodamine B (SRB) staining in parallel cultures at the time of biomarker measurements, indicated as SRB endpoints. For proliferation assays for adherent cell types, individual cell types are cultured at sub-confluence and relative cell numbers quantified by SRB staining at time points optimized for each system (48 h: 3C and CASM3C systems; 72 h: BT and HDF3CGF systems; 96 h: SAg system). SRB was performed by staining cells with 0.1% SRB after fixation with 10% TCA and reading wells at 560 nm.Viability and proliferation of PBMC (T cells) was quantified by Alamar Blue reduction for the SAg and BT systems. For PBMC viability (referred to as PBMC Cytotoxicity within the assay endpoint names), cells were plated (75,000/well in a 96-well plate) and then chemical samples added for 1 h before addition of activators, SEB and TSST-1 (20 ng/mL final concentration each). Cells were incubated for 90 h. Then, Alamar Blue (20 uL/well) (Invitrogen, Cat DAL1100) was added for 6 h, and the plates were read with a fluorescence microplate reader at 546/580 nm (excitation/emission). For PBMC proliferation, cells were plated and activated as above but incubated for only 16 h prior to addition of Alamar Blue. Plates were read after 6 h.

Compound	outcome	AC50
O=C(O)C(F)(F)C(F)(F)C(F)(F)C(F)(F)C(F)(F)C(F)(F)C(F)(F)C(F)(F)F	inactive	
O=C(NC(=O)c1c(F)cccc1F)Nc1cc(Cl)c(OC(F)(F)C(F)F)c(Cl)c1	inactive	
Clc1ccc(Cl)cc1	inactive	
C=CC(N)=O	inactive	
Cc1ccc(O)c(C)c1	inactive	
C[C@]12CCC(=O)C=C1CC[C@@H]1[C@@H]2CC[C@@]2(C)[C@H]1CC[C@]2(C)O	inactive	
CC(C)(c1ccccc1)c1ccc(O)cc1		31.5 µM (active)
ClC1=C(Cl)[C@]2(Cl)[C@@H]3[C@@H]4C[C@@H]([C@H]5O[C@@H]45)[C@@H]3[C@@]1(Cl)C2(Cl)Cl	inactive	
Cc1cccc(C)c1N	inactive	
CN(C)c1nc(=O)n(C2CCCCC2)c(=O)n1C	inactive	
c1ccc(-c2ccccc2)cc1	inactive	
CCC(=O)O[C@H]1CC[C@H]2[C@@H]3CCC4=CC(=O)CC[C@]4(C)[C@H]3CC[C@]12C		32.5 µM (active)
CCCCCCCCOC(=O)c1ccccc1C(=O)OCCCCCCCC	inactive	
C=CC(=O)NCNC(=O)C=C	inactive	
COc1ccc(O)c(C(C)(C)C)c1	inactive	
CO/C=C(/C(=O)OC)c1ccccc1COc1cccc(C(F)(F)F)n1	inactive	
O=NN(c1ccccc1)c1ccccc1	inactive	
CCOCCOC(C)=O	inactive	
Oc1ccc(C(c2ccc(O)cc2)(C(F)(F)F)C(F)(F)F)cc1		34.2 µM (active)
O=C(O)C(F)(F)C(F)(F)C(F)(F)C(F)(F)C(F)(F)F	inactive	

Compound	outcome	AC50
O=S(=O)(O)C(F)(F)C(F)(F)C(F)(F)C(F)(F)C(F)(F)C(F)(F)F	inactive	
CCNc1nc(NC(C)C)nc(SC)n1	inactive	
O=S(=O)(O)C(F)(F)C(F)(F)C(F)(F)C(F)(F)F	inactive	
Cc1cc2c3c(c1)C(c1ccccc1)=N[C@@H](NC(=O)c1ccncc1)C(=O)N3CC2	inactive	
ClC1=C(Cl)[C@]2(Cl)[C@@H]3[C@H]4C[C@H]([C@@H]5O[C@H]45)[C@@H]3[C@@]1(Cl)C2(Cl)Cl	inactive	
CC#Cc1cc(C)nc(Nc2ccccc2)n1	inactive	
COS(=O)(=O)OC	inactive	
Cc1ccccc1CO[C@@H]1C[C@@]2(C(C)C)CC[C@]1(C)O2	inactive	
CCOP(=S)(OCC)SCSC(C)(C)C	inactive	
CC(C)C(=O)OCC(C)(C)C(OC(=O)C(C)C)C(C)C (stereo not given)	inactive	
CN(C)CCO	inactive	
Cc1cccc([N+](=O)[O-])c1	inactive	
Clc1ccc(C(Cl)(Cl)Cl)cc1	inactive	
Oc1c(Cl)c(Cl)c(Cl)c(Cl)c1Cl	inactive	27.4 µM (active)
Oc1ccc(Cl)cc1Cl	inactive	
Cc1cc(-c2ccc(N)c(C)c2)ccc1N	inactive	
NS(=O)(=O)C(F)(F)C(F)(F)C(F)(F)C(F)(F)C(F)(F)C(F)(F)C(F)(F)C(F)(F)F		13.5 µM (active) and 20.9 µM (active) and 21.5 µM (active)
CC1=C2C[C@H]3[C@@H](CC=C4C[C@@H](O)CC[C@@]43C)[C@@H]2CC[C@]12O[C@@H]1C[C@H](C)CN[C@H]1[C@H]2C	inactive	
C1CC2OC2CC1C1CO1 (stereo not given)	inactive	
